Compounds with a hit are over-represented: about 18% of the library has one in this group of screens.
IL-1B inflam inh – qHTS for Inhibitors of Inflammasome Signaling: IL-1-beta AlphaLISA Primary Screen | THP-1 LPS/ATP IL-1B secretion, AlphaLISA, 16 h; active compounds read low | 360,000 compounds, 4.7% hits | activity change, % at 57.5 µM; in the data active means activity change below about -50%; inconclusive means mostly about -30% to -49%
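THP-1 cells pretreated 1 hr with compounds (up to 57.5 uM final), then stimulated with LPS (250 ng/mL final) plus ATP (1.25 mM final); secreted IL-1B measured by AlphaLISA after 16 hr, decreased signal indicating inhibition.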
CtBP-E1A blk – qHTS Assay for Inhibitors of the CtBP/E1A Interaction; AID 651724, 2012; activity change, % (concentration not given with the values); AlphaScreen GST-E1A/His-CtBP binding, 1536-well; active compounds read low; 340,000 compounds, 0.49% hits; in the data active means activity change below about -65%; inconclusive means mostly about -30% to -63%
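Homogeneous bead-based format: GST-tagged E1A captured on glutathione donor beads, His-tagged CtBP on nickel acceptor beads; compounds precede bead addition by 2 h at 37 °C.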
TDP1 block – qHTS Assay for Inhibitors of Tyrosyl-DNA Phosphodiesterase (TDP1); Tyrosyl-DNA phosphodiesterase 1 (Homo sapiens), Q9NUW8; recombinant TDP1, AlphaScreen DNA substrate cleavage; Potency, µM (series often up to 130 µM), without a hit: top-dose activity change, negative = inhibition, usual class: inhibitors; 350,000 compounds, 0.28% hits; AID 485290, 2010; further: potency means the concentration at half of the fitted maximal effect; nearly all actives have a fitted effect of over 40% in size
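Here, a 5' biotin and 3' phosphotyrosine-FITC DNA oligonucleotide reports Tdp1 activity: intact substrate bridges AlphaScreen beads, while cleavage leaves a 3' phosphate and drops signal. All incubations at room temperature.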
DT40 TDP1 no CPT – qHTS for Inhibitors of human tyrosyl-DNA phosphodiesterase 1 (TDP1): qHTS in cells in absence of CPT. DT40 Tdp1-/- hTDP1 cells, no CPT, ATP luminescence, 48 h. Potency, µM (doses to about 46.2 µM), for inactives: top-dose activity change, negative = growth inhibition, actives largely listed as inhibitors. 420,000 compounds, 15% hits; further: potency means the concentration at half of the fitted maximal effect; nearly all actives have a fitted effect of over 55% in size
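DT40 Tdp1-/-;hTDP1 cells, no CPT (DMSO vehicle only), 400 cells/well; compounds pin-transferred; ≥48 hr, 37 °C; CellTiter-Glo 30 min RT dark, luminescence read.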
TDP1 cell CPT – qHTS for Inhibitors of human tyrosyl-DNA phosphodiesterase 1 (TDP1): qHTS in cells in presence of CPT | chicken DT40 Tdp1-/-;hTDP1 cells + 20 nM CPT, ATP luminescence, 48 h | Potency, µM (highest dose often 46.2 µM), without a hit: at the highest dose activity change, negative = growth inhibition, hits mostly inhibitors | 420,000 compounds, 12% hits | AID 686979, 2013; further: potency means the concentration at half of the fitted maximal effect; nearly all actives have a fitted effect of over 55% in size
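Chicken DT40 Tdp1-/- cells stably complemented with human TDP1 were seeded at 400 cells/well in medium containing 20 nM camptothecin, exposed to pin-transferred compounds, and grown at 37 °C for at least 48 hr. Viability was read as ATP luminescence.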
Six1-Eya2 inh – qHTS Assay for Inhibitors of the Six1/Eya2 Interaction | 360,000 compounds, 0.56% hits | AlphaScreen GST-Six1/His-Eya2 binding, biochemical; active compounds read low | activity change, % (concentration not given with the values); in the data active means activity change below about -65%; inconclusive means mostly about -30% to -63%
Target sequence (O00167 whole entry, looked up): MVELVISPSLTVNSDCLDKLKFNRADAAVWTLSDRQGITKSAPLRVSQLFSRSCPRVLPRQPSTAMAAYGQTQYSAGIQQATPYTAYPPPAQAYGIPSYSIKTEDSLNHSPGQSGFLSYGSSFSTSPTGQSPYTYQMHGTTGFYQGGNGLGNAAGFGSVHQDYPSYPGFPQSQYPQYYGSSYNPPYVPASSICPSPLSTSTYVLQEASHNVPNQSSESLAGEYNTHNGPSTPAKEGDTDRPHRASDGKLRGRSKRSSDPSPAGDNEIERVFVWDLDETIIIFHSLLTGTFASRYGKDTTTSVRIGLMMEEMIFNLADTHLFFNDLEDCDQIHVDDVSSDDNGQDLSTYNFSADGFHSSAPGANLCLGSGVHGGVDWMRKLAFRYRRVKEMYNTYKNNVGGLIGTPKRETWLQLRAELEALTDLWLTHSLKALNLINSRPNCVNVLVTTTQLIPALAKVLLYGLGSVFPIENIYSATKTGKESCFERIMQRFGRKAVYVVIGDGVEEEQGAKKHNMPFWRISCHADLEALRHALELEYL
Target sequence (Q15475 whole entry, looked up): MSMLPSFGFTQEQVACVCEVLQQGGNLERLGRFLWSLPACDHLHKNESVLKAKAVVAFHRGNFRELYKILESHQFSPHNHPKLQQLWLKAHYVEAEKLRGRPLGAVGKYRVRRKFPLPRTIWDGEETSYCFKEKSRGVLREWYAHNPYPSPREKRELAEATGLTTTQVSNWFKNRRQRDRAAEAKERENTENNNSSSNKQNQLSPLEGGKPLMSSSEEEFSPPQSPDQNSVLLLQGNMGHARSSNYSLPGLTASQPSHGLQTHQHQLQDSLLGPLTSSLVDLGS
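GST-Six1 + His-Eya2 (5X stock: 250/500 nM); Tris pH 8.0, 300 mM NaCl, 0.05% BSA, 0.02% Tween 20; GSH donor/Ni acceptor beads; 1 h 37 °C dark; AlphaScreen readout.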
Active calls of the source: *; ? = inconclusive; nt = no result given; [ ] = dose if it differs, or a comment. Unless noted, the call rests on the fitted dose curve; in most records, active means well fitted curve in the direction sought with a large enough effect; inconclusive means small, poorly fitted or top-dose-only effect, or another doubt; inactive means no such curve, though single readings can be large; an effect the other way counts as inactive or inconclusive. On the % scale 0 is the no-effect control and ±100 the full control effect.

SMILES | IL-1B inflam inh | CtBP-E1A blk | TDP1 block | DT40 TDP1 no CPT | TDP1 cell CPT | Six1-Eya2 inh
Cc1cc2nc(C3CCN(Cc4nnnn4Cc4cccs4)CC3)[nH]c2cc1C | -14 | -6 | 8% | 6.3µM* | 3.5µM* | -2
CCc1ccccc1NS(=O)(=O)c1ccc2c(c1)CCN2C(=O)C1CC1 | nt | nt | 2% | ? | ? | nt
COc1cc(/C=C/C(=O)c2c(O)cc(C)oc2=O)ccc1O | nt | nt | 1% | -3%[9.04 µM] | -3%[9.04 µM] | nt
COCCCn1c2nc3ccccc3nc2c2c(=O)n(Cc3ccc(Cl)cc3)cnc21 | -15 | 6 | 2% | 18µM* | ? | 3
Cc1cccc(N(C(=O)c2snc(C(N)=O)c2N)C(C)C(=O)NCC2CCCO2)c1 (stereo not given) | ? | -16 | 4% | -22% | -2% | -1
COc1c(O)ccc(/C=C(\C#N)c2nc3ccccc3[nH]2)c1[N+](=O)[O-] | 16 | 4 | 0% | ? | 3% | -11
O=C(Nc1nc2ccccc2[nH]1)c1ccc(S(=O)(=O)N2CCOCC2)cc1 | 18 | nt | -1% | ? | ? | -1
CCCCOc1ccc(S(N)(=O)=O)cc1 | 33 | -2 | 1% | -15% | -12% | -1
CCOC(=O)C1=C(C)NC(=S)N(C(C)=O)C1c1ccc(OC)c(OC)c1 (stereo not given) | -3 | 6 | 1% | -3% | 11% | -4
COc1cccc(C(C)(O)c2nc(-c3cccc(C(C)C)c3)cs2)c1 (stereo not given) | -83* | 11 | nt | 23µM* | ? | -4
Cc1ccc(-c2nc(CN(C)Cc3cccc4cnccc34)c(C)o2)s1 | -11 | nt | nt | 21µM* | ? | 0
Cc1ccc2nc(C3CCCCC3)c(CC(C)(C)C)n2c1 | 33 | -23 | nt | 16µM* | ? | 0
CNC[C@H](Cc1ccccc1)NC[C@@H](Cc1cccc2ccccc12)NCCc1ccc(C)cc1 | -106* | -17 | nt | 15µM* | 18µM* | 1
O=C(NCc1ccco1)/C(=C/c1cccnc1)NC(=O)c1cccc(Br)c1 | -10 | -3 | 8% | 12% | -8% | 9
CCC(Oc1ccccc1)C(=O)N(Cc1ccccc1)c1ccccn1 (stereo not given) | 0 | -5 | -3% | 16µM* | ? | 13
CCC(c1nnnn1-c1ccc2c(c1)OCCO2)N1CCN(c2cccc(C)c2C)CC1 (stereo not given) | -12 | -13 | nt | 18µM* | ? | -8
CCOC(=O)[C@@H]1[C@H]2COc3cc(OC)ccc3[C@H]2N2C(=O)N(c3cccc(F)c3)C(=O)[C@]12C | -4 | -5 | 1% | ? | ? | 3
COCCn1c(SCC(=O)N2CCCc3ccccc32)nc2ccccc2c1=O | ? | 4 | -2% | 16µM* | ? | 0
Cc1cnc(C(=O)Nc2ccc(C)c(S(=O)(=O)N3CCCCC3)c2)cn1 | 40 | -3 | -11% | -21% | -2% | 5
O=C(C1CCC(CNS(=O)(=O)c2cccc3nsnc23)CC1)N1CCN(c2ccccn2)CC1 (stereo not given) | 10 | -11 | 8% | 23µM* | ? | -7
CCc1ccc(CNc2ccc3c(c2)ncn3C(C)(C)C)cc1 | -78* | -7 | 12% | 21µM* | 21µM* | -14
COc1ccc2[nH]c3c(c2c1)CC(C)NC3=O (stereo not given) | ? | nt | 4% | 7.3µM* | ? | 5
